# A selection: hits, their analogues and other compounds. The true share with any hit is near 19%.
# KB-3-1 tox: qHTS assay for MDR1-selective chemotherapeutics: Primary screen using the parental adenocarcinoma cell KB-3-1; KB-3-1 viability, CellTiter-Glo ATP luminescence, 72 h; Potency, µM (highest dose often 46.1 µM), most hits filed as cytotoxic; 400,000 compounds, 1.4% hits; AID 1347075, 2019; further: nearly all actives have a fitted effect of over 60% in size
#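 Cytotoxicity in the drug-sensitive parental line KB-3-1 was scored as loss of CellTiter-Glo luminescence following 72 h incubation with compound. Values come from curve fitting of normalized concentration-response data.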
# HT1080NT lethal: qHTS for induction of synthetic lethality in tumor cells producing 2HG: qHTS for the HT-1080-NT fibrosarcoma cell line | HT-1080-NT fibrosarcoma viability, CellTiter-Glo ATP luminescence, 48 h | Potency, µM (doses to about 46.1 µM), hits mostly cytotoxic | 360,000 compounds, 1.6% hits | AID 686970, 2013;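 further: NT is the 2HG producing partner of a matched IDH1 knockdown line; nearly all actives have a fitted effect of over 55% in size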
#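 HT-1080-NT fibrosarcoma cells (2HG-overproducing), 750 cells/well in RPMI with 5% FBS, dosed after 2 h and incubated 48 h at 37C. CellTiter-Glo luminescence normalized to DMSO and no-cell wells; concentration-response curves fitted and classed.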
# HT1080 IDH1KD tx: qHTS for induction of synthetic lethality in tumor cells producing 2HG: qHTS for the HT-1080-IDH1KD cell line | HT-1080 IDH1 knockdown viability, ATP luminescence, 48 h | Potency, µM (doses to about 46.1 µM), hits mostly cytotoxic | 360,000 compounds, 2% hits
#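 HT-1080-IDH1KD cells (IDH1 knocked down), 750/well in RPMI with 5% FBS, treated with compound 48 h at 37 degrees C. Viability by CellTiter-Glo luminescence, normalised to DMSO and no-cell wells; concentration-response curves classed.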
# KB-V1 MDR tox: qHTS assay for MDR1-selective chemotherapeutics: Primary screen using the drug-selected MDR subline cells KB-V1; 400,000 compounds, 3.4% hits; KB-V1 MDR cells viability, CellTiter-Glo, 72 h; Potency, µM (top dose mostly 46.1 µM), most hits filed as cytotoxic; further: nearly all actives have a fitted effect of over 60% in size
#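 KB-V1, DMEM (no phenol red) + 10% FBS; cpd pin-transferred, titration series; 72 h, 37 degrees C; CellTiter-Glo, luminescence. Data normalized, curve-fit.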
# DT40 TDP1 CPT: qHTS for Inhibitors of human tyrosyl-DNA phosphodiesterase 1 (TDP1): qHTS in cells in presence of CPT; chicken DT40 Tdp1-/-;hTDP1 cells + 20 nM CPT, ATP luminescence, 48 h; Potency, µM (top dose mostly 46.2 µM), actives largely listed as inhibitors; 420,000 compounds, 12% hits; further: nearly all actives have a fitted effect of over 55% in size
#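 Chicken DT40 Tdp1-/- cells stably complemented with human TDP1 were seeded at 400 cells/well in medium containing 20 nM camptothecin, exposed to pin-transferred compounds, and grown at 37 °C for at least 48 hr. Viability was read as ATP luminescence.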
# DT40 TDP1 no CPT: qHTS for Inhibitors of human tyrosyl-DNA phosphodiesterase 1 (TDP1): qHTS in cells in absence of CPT; DT40 Tdp1-/- hTDP1 cells, no CPT, ATP luminescence, 48 h; Potency, µM (titrated, usually from 46.2 µM), usual class: inhibitors; 420,000 compounds, 15% hits; further: nearly all actives have a fitted effect of over 55% in size
#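 Readout: luminescence from CellTiter-Glo after 30 min in the dark at RT. Cells: DT40 Tdp1-/- with stable hTDP1, 400/well. Exposure: compounds alone, ≥48 hr, 37 °C.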
# Hits are given with their value; i = inactive; ? = inconclusive; nt = not tested or not shown; ! = a repeat was not active; [ ] = remark or other dose. The call rests on the fitted dose curve; in most records, active means well fitted curve in the direction sought with a large enough effect; inconclusive means small, poorly fitted or top-dose-only effect, or another doubt; inactive means no such curve, though single readings can be large; an effect the other way counts as inactive or inconclusive.
SMILES,KB-3-1 tox,HT1080NT lethal,HT1080 IDH1KD tx,KB-V1 MDR tox,DT40 TDP1 CPT,DT40 TDP1 no CPT
COc1ccc(-n2c(O)c(/C(C)=N/N3CCCCCC3)c(=O)[nH]c2=O)cc1,i,i,i,i,i,i
O=C(CN1CC=C(c2ccccc2)CC1)Nc1cc(Cl)ccc1Cl,i,i,i,?,?,16.4µM
Cc1ccc(-n2nc3c(=O)n(CC(=O)NCC(C)c4ccccc4)nc(C)c3c2C)cc1 (stereo not given),i,nt,nt,i,21µM,?
Cc1ccc(/C=N/n2c(-c3ccccc3)csc2=S)cc1,nt,nt,nt,nt,15µM,?
CCCCCCC(=O)c1c(O)n(-c2ccc(OC)cc2)c(=O)[nH]c1=O (tested in a mixture with another compound),i,i,i,8.2µM,i,25.9µM
O=C(CN1CCCC2CCCCC21)c1ccc(I)cc1 (stereo not given),i,nt,nt,i,i,i
CCOc1ccc(NC(=O)C2C3c4ccccc4C(c4ccccc43)C2C(=O)O)cc1 (stereo not given),i,i,i,i,i,i
N#CC(=C(O)c1ccc(S(=O)(=O)N(CCCl)CCCl)cc1)c1nc2ccccc2[nH]1,i,i,i,?,i,i
CC(C)C[C@H](CN)CC(=O)O,nt,nt,nt,nt,i,i
CCc1ccc(N2C(=O)NC(=O)/C(=C/c3cccn3CCOc3ccc(C(C)CC)cc3)C2=O)cc1 (stereo not given),i,i,i,i,?,14.6µM
c1ccc(N2CCCC3(CCNCC3)C2)nc1,nt,nt,nt,nt,?,16µM
O=C(Nc1cccc(Br)c1)Oc1cccc2cccnc12,?,16µM,?,?,5.2µM,3.3µM
O=C(NCc1ccccc1)C(=O)NCC1OCCN1S(=O)(=O)c1ccc([N+](=O)[O-])cc1 (stereo not given),i,i,i,i,?,?
CCCOP(=O)(c1ccc(N(C)C)cc1)C(O)c1ccc(Cl)cc1Cl (stereo not given),i,i,?,?,25.9µM,25.9µM
COc1ccc(NC(=S)N2Cc3ccccc3-n3nncc3C2)c(OC)c1,i,i,i,i,?,12µM
COc1cc2nc(N3CCCN(C)CC3)nc(N(C)C3CCN(C)CC3)c2cc1OC,i,nt,nt,i,6.3µM,6.3µM
CCOc1ccc(CN(CCc2ccc3c(c2)OCO3)Cc2cccc(C)c2)cc1,nt,nt,nt,nt,16.4µM,13µM
O=C1/C(=C\c2cc3c(cc2Br)OCO3)N2CCC1CC2,i,?,i,i,i,?
CCCOC(=O)C1=C(C)CS[C@@H]2[C@H](NC(=O)COc3ccccc3)C(=O)N12,i,nt,nt,i,20µM,?
CCCCn1c(O)c(C(CC)=Nc2ccc(OCC)cc2)c(=O)[nH]c1=O,?,i,i,20.6µM,18.4µM,20.6µM
CCOC(=O)[C@]12Cc3ccccc3[C@H]1N(Cc1ccccc1)C(=O)c1ccccc12,i,i,i,?,?,?
CCC(=NCc1cc(OC)cc(OC)c1)c1c(O)n(C2CCCCC2)c(=O)[nH]c1=O,i,i,i,?,?,?
C=CCc1ccccc1OCCn1c(C2CC(=O)N(Cc3ccc(F)cc3)C2)nc2ccccc21 (stereo not given),?,nt,nt,?,16µM,?
C[C@]12CC[C@H](O)CC1=CC(=O)C1C2CC[C@]2(C)C(=O)[C@H](O)CC12 (stereo not given in full),i,i,i,i,i,i
CN1C(=O)N(C)C(=O)C2(Cc3cc(NC(=O)c4ccc(F)cc4)ccc3N3CCCC32)C1=O (stereo not given),i,i,i,?,?,?
SMILES,KB-3-1 tox,HT1080NT lethal,HT1080 IDH1KD tx,KB-V1 MDR tox,DT40 TDP1 CPT,DT40 TDP1 no CPT
C/C(N)=C(/C#N)C(=O)CSc1nc2cc(Cl)ccc2c(=O)n1-c1ccc(C)cc1,i,i,i,i,i,?
CCCN1CCCC(C(=O)c2cc(C)c(OC)c(C)c2)C1 (stereo not given),i,i,i,?,?,?
Cc1ccccc1C1=NCC(=O)N(CC(=O)NCc2ccco2)c2sc3c(c21)CCCC3,i,i,i,18µM,16µM,22µM
Cc1ccc(Cn2cccc(C(=O)Nc3cc([N+](=O)[O-])ccc3C)c2=O)cc1,?,nt,nt,?,i,?
C[n+]1ccc(-c2ccccc2)c2ccccc21,?,?,i,i,2.31µM,2.59µM
CNC(C)Cc1ccc2c(c1)OCO2 (stereo not given),nt,nt,nt,nt,i,i
O=C(NCCc1ccccc1)c1ccc2nccnc2c1,i,i,i,i,?,i
CCOc1ccc(CN(CCc2ccc3c(c2)OCO3)Cc2cc(OC)ccc2O)cc1,i,nt,nt,i,?,18.4µM
O=C1NCc2c1c1c3ccccc3[nH]c1c1[nH]c3ccccc3c21,?,nt,nt,i,3.16µM,2.82µM
COc1ccc(-n2c(O)c(/C(C)=N/Nc3ccccc3)c(=O)[nH]c2=O)cc1,i,1.64µM,1.84µM,i,i,i
C[C@](N)(CCP(=O)(O)O)C(=O)O,i,i,i,i,i,i
c1ccc2c[n+](CCCCCCCCCC[n+]3ccc4ccccc4c3)ccc2c1,nt,i,?,?,10µM,8.3µM
CC(=O)C1=C(O)C2C3c4c[nH]c5cccc(c45)CC3C(C)(C)N2C1=O (stereo not given),nt,nt,nt,nt,10.3µM,7.31µM
CC(C)[C@]1(O)[C@@H](OC(=O)c2ccc[nH]2)[C@@]2(O)[C@@]3(C)C[C@]4(O)O[C@@]5([C@H](O)[C@@H](C)CC[C@]35O)[C@@]2(O)C41C,nt,nt,nt,nt,i,?
Cc1cc(N2CCN(C(=O)c3ccco3)CC2)n2nc(-c3cccc(Cl)c3)cc2n1,?,?,?,?,23µM,?
CCC1=Nc2cc(C(=O)N3CCC4(CC3)OCCO4)ccc2Sc2ccc(Br)cc21,?,i,i,i,?,?
Brc1ccccc1Cn1c(-c2cncs2)nc2ccccc21,?,i,i,i,?,16.4µM
CN1CCCN(c2ccc([N+](=O)[O-])nc2)CC1,i,i,i,i,i,i
O=C(C1CC1)N1CCC(c2nc(-c3ccc(S(=O)(=O)N4CCCC4)cc3)no2)CC1,i,i,?,?,?,20.6µM
Nc1c(Br)cc2c3c(cccc13)-c1ccccc1-2,?,i,?,i,8.2µM,5.2µM

# Assay outcomes as filed in PubChem BioAssay.
